Screening data: PubChem, several laboratories
Most compounds without a hit are left out; they make up all but 3.6% or so of the library.
CF NFkB inh: inhibitors of cystic fibrosis induced NF-kB; KKLEB NF-kB-GFP reporter, PAF-induced, GFP fluorescence overnight; inhibition, % at 5 µM; 0.86% of 360,000 active;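 active = at least 50% inhibition at 5 µM, scaled per plate between neutral and stimulator controls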;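 note: PAF is a Pseudomonas aeruginosa culture filtrate used as stimulus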
Mdm2-MdmX inh: human Mdm2/MdmX binding inhibition. 3% of 330,000 active. SaOS-2 split-luciferase Mdm2/MdmX complementation, luminescence. inhibition, % at 8 µM. O15151+Q00987;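 active = inhibition of at least 50% at 8 µM in the primary screen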
Target sequence (O15151 whole entry, looked up): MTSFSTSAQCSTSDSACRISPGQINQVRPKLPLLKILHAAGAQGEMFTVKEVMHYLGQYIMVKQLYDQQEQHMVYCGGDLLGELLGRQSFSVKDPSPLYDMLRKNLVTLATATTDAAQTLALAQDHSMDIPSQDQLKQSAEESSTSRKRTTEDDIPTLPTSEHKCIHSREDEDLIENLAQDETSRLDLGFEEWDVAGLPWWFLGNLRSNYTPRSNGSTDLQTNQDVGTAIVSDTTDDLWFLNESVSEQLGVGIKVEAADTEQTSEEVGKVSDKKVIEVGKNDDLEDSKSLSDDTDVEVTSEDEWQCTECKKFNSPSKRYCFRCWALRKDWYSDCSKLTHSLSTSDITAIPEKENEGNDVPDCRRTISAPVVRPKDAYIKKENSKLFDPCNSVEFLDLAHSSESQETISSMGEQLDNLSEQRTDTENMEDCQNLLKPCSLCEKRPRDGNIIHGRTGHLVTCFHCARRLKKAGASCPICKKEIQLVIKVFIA
Target sequence (Q00987 whole entry, looked up): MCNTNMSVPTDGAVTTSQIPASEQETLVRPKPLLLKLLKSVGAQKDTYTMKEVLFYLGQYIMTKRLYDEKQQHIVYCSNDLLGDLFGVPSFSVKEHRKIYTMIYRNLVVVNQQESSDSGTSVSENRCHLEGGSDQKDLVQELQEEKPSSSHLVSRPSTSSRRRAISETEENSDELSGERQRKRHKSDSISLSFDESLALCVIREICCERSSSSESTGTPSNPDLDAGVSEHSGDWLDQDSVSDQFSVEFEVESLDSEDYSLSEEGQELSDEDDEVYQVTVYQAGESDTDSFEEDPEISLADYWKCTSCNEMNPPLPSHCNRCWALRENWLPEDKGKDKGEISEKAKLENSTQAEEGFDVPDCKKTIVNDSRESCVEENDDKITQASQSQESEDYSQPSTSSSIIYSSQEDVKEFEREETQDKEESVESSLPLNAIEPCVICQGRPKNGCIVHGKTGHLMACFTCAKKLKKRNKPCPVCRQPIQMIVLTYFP
Peg3 promoter: inhibitors of Peg3 promoter. 1.7% of 360,000 active. inhibition, % at 20 µM. AID 588405. HeLa PEG-Prom luciferase reporter, luminescence, overnight;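 active = inhibition of at least 50% at 20 µM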
HSP90 refold inh: HSP90 refolding inhibition in rabbit reticulocyte lysate; inhibition, % at 5.6 µM; luciferase refolding luminescence, 3 h; AID 1789; 0.91% of 290,000 active;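 active = inhibition above the screen-wide mean plus 3 SD, computed separately per campaign, cut at about 16% in these data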;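 note: inhibitors lower the luminescence because luciferase stays unfolded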
KKLEB cytotox: counter-screen for CF NF-kB inhibitors: cytotoxicity; activity change (cytotoxicity), % at 5 µM; AID 602141; 0.36% of 360,000 active; KKLEB CF airway cells viability, ATPlite luminescence, overnight; active compounds read low; cells stimulated with P. aeruginosa culture filtrate;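 active = corrected activity change at or below -50% at 5 µM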
LGR2 inh: inhibitors of bursicon-induced Drosophila LGR2 receptor cAMP signaling; HEK293 LGR2, CRE-luciferase, bursicon-stimulated, 4 h; inhibition, % at 9.99 µM; 0.35% of 380,000 active;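 active = drop in luminescence signal, shown as inhibition above about 50% in the replicate tests, limit read from the data, passing the limit was not always enough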;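 note: agonist challenge used bursicon conditioned medium at about half maximal strength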
Mdm2-MdmX conf: confirmation of human Mdm2/MdmX interaction inhibitors; shares compounds with Mdm2-MdmX inh; Mdm2-MdmX binding, luminescent assay; inhibition, % at 8 µM; 55% of 10,000 active; in the data active = inhibition above about 40%
FLuc counter: counter-screen for Mdm2/MdmX inhibitors: full-length luciferase. shares compounds with Mdm2-MdmX inh. SaOS-2 full-length luciferase counterscreen, luminescence. inhibition, % at 8 µM. 77% of 6,200 active. AID 504607;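 active = mean inhibition at 8 µM reaching about 37%, which flags the compound as non-specific, limit read from the data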;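 note: p53-null SaOS-2 cells with luciferase driven by a doxycycline-inducible promoter; compound on cells about two nights before reading with doxycycline added after day one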
A number is an active result; n = inactive; x = not tested or not shown.

SMILES	CF NFkB inh	Mdm2-MdmX inh	Peg3 promoter	HSP90 refold inh	KKLEB cytotox	LGR2 inh	Mdm2-MdmX conf	FLuc counter
O=C(CC1C[C@H](C(=O)N2CCOCC2)[C@@]2(CCC3CCCC3)c3[nH]c4ccccc4c3CCN2C1=O)NCC12CC3CC(CC(C3)C1)C2 (stereo partly drawn)	n	84.0	n	x	n	n	67.8	37.6
COc1cnc(-c2ccccn2)nc1Oc1ccccc1	n	n	n	n	n	n	x	x
CC(=O)Nc1ccc(Nc2cc(C(C)C)nc3c(-c4ccccc4)c(C)nn23)cc1	n	55.4	n	n	n	n	42.9	54.0
NS(=O)(=O)c1ccc(N/N=C2/CCCCC2C2CCCCC2)c([N+](=O)[O-])c1 (stereo not drawn)	n	n	n	n	n	x	x	x
CO[C@H](CN(C)C(=O)C1CCOCC1)[C@@H](C)CN(C(=O)Nc1ccc(F)cc1)[C@@H](C)CO	x	x	x	x	x	n	x	x
Cc1cc(C)cc(Nc2nc(-c3ccc(S(=O)(=O)N4CCCC4)cc3)cs2)c1	n	59.3	n	n	n	n	58.5	42.0
C[C@H]1CN([C@@H](C)CO)C(=O)c2cc(C#Cc3cccc(F)c3)cnc2O[C@H]1CN(C)C(=O)C1CCOCC1	x	x	x	x	x	n	x	x
Cc1ccc(NS(=O)(=O)c2ccc3c(c2)n(C)c(=O)n3C)c(C)c1	n	n	n	n	n	n	x	x
C[C@]12C=CC(=O)C=C1CC[C@@H]1[C@@H]2C(=O)C[C@@]2(C)[C@H]1CC[C@]2(O)C(=O)COC(=O)CCC(=O)O	n	n	n	n	n	n	x	x
Cc1ccc(O)c(NC(=S)NC(=O)c2ccc(-c3ccc(Cl)cc3)o2)c1	n	50.9	n	n	n	x	n	x
COc1ccc(S(=O)(=O)N2CCc3ccccc32)cc1C(=O)Nc1ccc(C(N)=O)cc1	n	97.8	n	x	n	n	60.0	66.3
COCCn1c(SC(C)C(=O)Nc2ncc(Cl)cc2Cl)nc2ccccc21 (stereo not drawn)	n	67	n	n	n	x	50	58
COc1ccc2nc(C)cc(Nc3ccc(N4CCOCC4)cc3)c2c1	n	n	n	n	n	x	x	x
COc1ccc(C(=O)Nc2ccc3c(c2)C(=O)N(C)C[C@H](OC)[C@H](C)CN(C(C)=O)[C@H](C)CO3)cc1	x	x	x	x	x	n	x	x
C[C@@H]1CN([C@H](C)CO)C(=O)c2cccc(NC(=O)C3CCCCC3)c2O[C@@H]1CN(C)Cc1ccc2c(c1)OCO2	x	x	x	x	x	n	x	x
CC(=O)N(C)C[C@H]1[C@@H](c2ccc(-c3ccc(C#N)cc3)cc2)[C@@H](CO)N1C(C)=O	x	x	x	x	x	n	x	x
COC(=O)C(Nc1ccccc1Cl)(c1cc(C)c(O)c(C)c1)C(F)(F)F (stereo not drawn)	n	n	n	n	n	n	x	x
COc1ccc(-c2oc3ccccc3c(=O)c2OC(=O)c2ccc(C)cc2)cc1	n	79.5	n	n	n	x	52.7	n
N#CC(c1cccc(Cl)c1)c1ccc2c(C(F)(F)F)cc(C(F)(F)F)nc2n1 (stereo not drawn)	53	98	57	n	-60	x	94	57
C=CCNc1nc(-c2ccccn2)nnc1-c1ccccc1	n	55.1	n	n	n	x	60.2	40.5
Cc1cc(C)n(-c2nc(NCCCN(C)C)c3c4c(sc3n2)CCCC4)n1	n	54.1	n	n	n	x	n	x
C[C@@H]1CCCCO[C@H](CN(C)C(=O)Nc2cccc3ccccc23)[C@H](C)CN([C@H](C)CO)C(=O)c2cc(N(C)C)ccc2O1	x	x	x	x	x	n	x	x
COc1cc(Br)cc(/C=N/NC(=O)Cc2ccc(C(F)(F)F)cc2[N+](=O)[O-])c1O	n	52.3	54.3	n	n	n	70.2	n
O=C(CN1C(=O)c2ccccc2S1(=O)=O)c1ccc(F)cc1	n	83.4	57.5	n	n	74.5	68.2	80.6
CO[C@H]1CN(C)C(=O)c2cc(NS(=O)(=O)c3ccccc3Cl)ccc2OC[C@@H](C)NC[C@H]1C	x	x	x	x	x	n	x	x
C[C@@H]1CN([C@H](C)CO)C(=O)c2cc(-c3ccccc3)cnc2O[C@H]1CN(C)Cc1ccccc1	x	x	x	x	x	n	x	x
C#CC[N+](C)(C)CCCCCCCCC	n	51	n	n	n	n	49	74
CCCC(=O)N1c2ccccc2[C@@H](N(C(C)=O)c2ccccc2)C[C@H]1C	n	n	n	n	n	x	x	x
